Assay results: the supplement of paper PMC3724861
The entries come from a sample that favours hits as a whole. The true hit rate is not given.

Test system: T1, Caupolican (Caup) homeodomain DNA-binding domain
T1 sequence: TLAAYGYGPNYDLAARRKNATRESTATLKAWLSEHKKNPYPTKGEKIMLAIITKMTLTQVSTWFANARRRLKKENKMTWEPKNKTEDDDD
Assay: PBM E-score (8-mer, recovered from the published 9-mer minima) (E-score (dimensionless, -0.5 to 0.5)); Drosophila protein; higher = stronger relative binding preference, active = 0.31 or more
Experimental: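 Protein binding microarray (PBM): in vitro transcribed/translated Caupolican (Caup) homeodomain DNA-binding domain (residues 214-303) applied at 100 nM to a universal 8-mer PBM array (Agilent AMADID 015681). The 8-mer enrichment score (E-score, range -0.5 to 0.5) was computed, and each 9-mer score is the minimum E-score of its two constituent 8-mers. The E-score is the same for a 9-mer and its reverse complement; 0.31 is the stated binding threshold.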

Row | Sequence | PBM E-score
1 | ATGAGCTC | -0.0796 (inactive)
2 | AAGGACTA | 0.0433 (inactive)
3 | CGAGAAGC | -0.0725 (inactive)
4 | TAGGTTAA | 0.0795 (inactive)
5 | CTTGTAGC | 0.271 (inactive)
6 | GCGCCGAC | -0.199 (inactive)
7 | GTGTTATA | 0.334 (active)
8 | AACCATGC | 0.0352 (inactive)
9 | ATGTCAAA | 0.359 (active)
10 | CTTTACAA | 0.137 (inactive)
11 | ATGTCATG | 0.353 (active)
12 | AAACATTC | 0.209 (inactive)
13 | AACTTGTC | 0.27 (inactive)
14 | ATATATAC | 0.181 (inactive)
15 | ACATACAG | 0.247 (inactive)
16 | ACAGGCGC | -0.0681 (inactive)
17 | ACACCTCT | 0.111 (inactive)
18 | CACTAATA | 0.118 (inactive)
19 | AACATCTG | 0.22 (inactive)
20 | GATACAGA | 0.164 (inactive)
21 | TCATCACA | 0.14 (inactive)

Row | Sequence | PBM E-score
22 | ATTACTAC | 0.293 (inactive)
23 | GGTGTACA | 0.327 (active)
24 | GCCACCAC | -0.199 (inactive)
25 | CGAACCCC | -0.249 (inactive)
26 | GGTTGTAC | 0.222 (inactive)
27 | CTGTACAC | 0.284 (inactive)
28 | CTTATTGA | 0.0828 (inactive)
29 | ACATATCA | ≥ 0.321 (active)
30 | CACACTGC | -0.0174 (inactive)
31 | TAACAACA | 0.406 (active)
32 | CAGGGCTA | -0.125 (inactive)
33 | ATTGTCAA | 0.183 (inactive)
34 | CTGTAAGA | 0.138 (inactive)
35 | GACATCAA | 0.296 (inactive)
36 | CGGTTGTC | 0.185 (inactive)
37 | CTTGTATC | 0.34 (active)
38 | CTGTTGAC | 0.137 (inactive)
39 | AGTCAGAC | -0.0283 (inactive)
40 | AATATAGA | 0.138 (inactive)
41 | AGGTTACA | 0.191 (inactive)
42 | CTGTTGTA | 0.273 (inactive)

Row | Sequence | PBM E-score
43 | ATACACAC | 0.256 (inactive)
44 | AAGCTCCT | -0.0876 (inactive)
45 | CCGGTAAC | -0.0103 (inactive)
46 | CAACAACC | 0.238 (inactive)
47 | AATTAACT | 0.117 (inactive)
48 | AAACATGT | 0.443 (active)
49 | AATGTGTA | 0.311 (active)
50 | AGCGCGGC | -0.184 (inactive)
51 | ACCGTCCT | -0.0635 (inactive)
52 | ATACATTG | 0.261 (inactive)
53 | TCCTCTCA | -0.0753 (inactive)
54 | GATGTTAC | 0.295 (inactive)
55 | CATGTTAC | 0.42 (active)
56 | AATCGTAA | 0.173 (inactive)
57 | AGGCCGTA | -0.041 (inactive)
58 | GACAAGTA | 0.355 (active)
59 | ATGTGTTA | ≥ 0.323 (active)
60 | CTAGGACA | 0.241 (inactive)
61 | CATTGTAG | 0.0869 (inactive)
62 | CTATACAC | 0.0914 (inactive)
63 | ACAAGTAT | 0.314 (active)
